Screening data (PubChem)
Shown are actives, neighbours in structure and some others; about 17% of the full set was active somewhere.
TDP1 block: blocks human tyrosyl-DNA phosphodiesterase 1 | Potency, µM (titrated, usually from 130 µM), hits mostly inhibitors | recombinant TDP1, AlphaScreen DNA substrate cleavage | Q9NUW8 | actives 0.28% (n = 350,000); also: nearly all actives have a fitted effect of over 40% in size
Target sequence (Q9NUW8 whole entry, looked up): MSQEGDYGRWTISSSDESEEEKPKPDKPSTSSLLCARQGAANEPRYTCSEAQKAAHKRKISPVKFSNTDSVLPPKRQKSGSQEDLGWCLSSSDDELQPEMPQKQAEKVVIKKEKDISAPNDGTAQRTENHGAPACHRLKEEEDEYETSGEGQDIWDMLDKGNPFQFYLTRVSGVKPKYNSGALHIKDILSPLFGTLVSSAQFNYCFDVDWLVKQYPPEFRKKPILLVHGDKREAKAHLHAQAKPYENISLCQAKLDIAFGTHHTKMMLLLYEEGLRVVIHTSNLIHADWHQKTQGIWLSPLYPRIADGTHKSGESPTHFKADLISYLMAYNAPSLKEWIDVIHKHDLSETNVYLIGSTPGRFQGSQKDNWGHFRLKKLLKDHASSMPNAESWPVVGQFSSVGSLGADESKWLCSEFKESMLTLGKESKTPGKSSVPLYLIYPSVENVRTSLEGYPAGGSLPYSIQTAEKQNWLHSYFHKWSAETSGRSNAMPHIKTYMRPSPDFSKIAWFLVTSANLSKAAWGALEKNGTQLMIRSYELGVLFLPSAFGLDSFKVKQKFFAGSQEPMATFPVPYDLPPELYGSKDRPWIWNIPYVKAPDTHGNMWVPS
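Tdp1 1 nM final; 15 min RT w/ cpd; substrate 15 nM, 5 min; beads 10 ug/ml, 10 min; AlphaScreen read. Neg ctrl: no enzyme.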
TDP1 cell noCPT: qHTS for Inhibitors of human tyrosyl-DNA phosphodiesterase 1 (TDP1): qHTS in cells in absence of CPT; DT40 Tdp1-/- hTDP1 cells, no CPT, ATP luminescence, 48 h; Potency, µM (titrated, usually from 46.2 µM), most hits filed as inhibitors; actives 15% (n = 420,000); AID 686978, 2013; also: nearly all actives have a fitted effect of over 55% in size
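Seeded 400 DT40-hTDP1 cells/well (vehicle DMSO, no 20 nM CPT); pinned compounds; ≥48 hr at 37 °C; CellTiter-Glo luminescence as viability measure.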
ClpP mod: qHTS Assay for Activators of ClpP; ATP-dependent Clp protease proteolytic subunit (Bacillus subtilis (strain 168)), P80244; purified B. subtilis ClpP, FRET peptide cleavage, 20 min; Potency, µM (highest dose often 57.5 µM); actives 1.9% (n = 340,000); AID 651965, 2013; active = well fitted falling curve with a large enough effect; inconclusive = small, poorly fitted or top-dose-only effect; inactive = no such curve, though single readings can be large or run the other way; also: the source files actives as falling curves though it sought activators and does not explain the sign; nearly all actives have a fitted effect of over 65% in size
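Buffer: 100 mM Tris/HCl pH8, 100 mM KCl, 0.05% low protease BSA, 2.5% glycerol, 0.01% Tween-20. ClpP 10 microg/mL final; 20 min RT; delta FRET normalized to ADEP and DMSO controls.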
DT40 TDP1 CPT: growth inhibition of DT40 Tdp1-/-;hTDP1 cells with camptothecin (screen for TDP1 inhibitors) | Potency, µM (doses to about 46.2 µM), hits mostly inhibitors | actives 12% (n = 420,000) | chicken DT40 Tdp1-/-;hTDP1 cells + 20 nM CPT, ATP luminescence, 48 h; also: nearly all actives have a fitted effect of over 55% in size
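Cell growth measured by CellTiter-Glo luminescence after a minimum 48 h, 37 C compound exposure with 20 nM CPT in Tdp1-knockout DT40 cells stably expressing hTDP1, seeded 400/well; qHTS titration format.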
Of the large screens only hits and unclear results are named; the others gave an inactive call; ! = repeats disagree. Unless noted, calls follow the shape of the dose curve; as a rule, active = well fitted curve in the direction sought with a large enough effect; inconclusive = small, poorly fitted or top-dose-only effect, or another doubt; inactive = no such curve, though single readings can be large; an effect the other way counts as inactive or inconclusive.

C#Cc1ccc([C@@H]2C=C(C(=O)N3CCN(Cc4ccccc4)CC3)O[C@H](OCC)[C@H]2CCCO)cc1	TDP1 cell noCPT 23µM, DT40 TDP1 CPT inconclusive
Cc1ccc(CNC(=O)C2CC3Cn4c(nc5ccccc54)C3N2C)o1 (stereo not given)	none (no result: TDP1 block)
Cc1[nH]c(=O)sc1C(=O)NCc1ccc([N+](=O)[O-])cc1	DT40 TDP1 CPT inconclusive (no result: TDP1 block)
CCNc1ccc(/C=C2\C=Cc3ccccc32)cc1	TDP1 cell noCPT inconclusive, DT40 TDP1 CPT inconclusive (no result: TDP1 block)
COc1ccc(CN(C)CCCn2cnc3c(OC)ncnc32)cc1OC	none (no result: TDP1 block)
CCOC(=O)NN1C(=O)c2ccccc2NC1c1ccc(N(C)C)cc1 (stereo not given)	TDP1 cell noCPT inconclusive
COc1ccc(Cl)cc1NC(=O)Cn1nnc2sc3c(c2c1=O)CCC(C(C)(C)C)C3 (stereo not given)	TDP1 cell noCPT inconclusive, DT40 TDP1 CPT inconclusive
Cc1cccc(C(=O)OCC(=O)NC23CC4CC(CC(C4)C2)C3)c1O	TDP1 cell noCPT 18.4µM, DT40 TDP1 CPT 9.2µM
COc1cccc(CCc2ccccc2OCC(CN(C)C)OC(=O)CCC(=O)O)c1 (stereo not given)	TDP1 cell noCPT 11.2µM, DT40 TDP1 CPT 15.8µM (no result: TDP1 block)
COCCN(C(=O)CCC(=O)Nc1cc(C)on1)C(C(=O)NC1CCCC1)c1ccc(C(C)C)cc1 (stereo not given)	TDP1 cell noCPT inconclusive (no result: TDP1 block, ClpP mod)
CC(C)C[C@H](NC(=O)c1nc[nH]c1C(=O)NC(c1ccccc1)c1ccccc1)C(=O)OC(C)(C)C	TDP1 cell noCPT 18µM, DT40 TDP1 CPT 4.1µM
Cc1ccc(C2=NN(C(=O)CSc3nccn3C)C(c3ccco3)C2)cc1 (stereo not given)	TDP1 cell noCPT 21µM, DT40 TDP1 CPT 21µM
CC(C)C(=O)N1CCN(c2ccccc2NC(=O)c2ccc3c(c2)OCCO3)CC1	none (no result: TDP1 block, ClpP mod)
Cc1cc(C(=O)N/N=C/c2cccc(OC(=O)c3cccc(Br)c3)c2)n[nH]1	none
CC1CCCCC1NC(=O)CN1CCC(NC(=O)C(C)(C)C)CC1 (stereo not given)	none (no result: TDP1 block)
CCOC(=O)/C(=C/C=C1\Sc2cc(C)c(C)cc2N1CC)C(C)=O	TDP1 cell noCPT 2.3µM, DT40 TDP1 CPT 4.6µM
CN(C)c1oc(-c2ccccc2Cl)nc1P(=O)(c1ccccc1)c1ccccc1	TDP1 cell noCPT inconclusive, ClpP mod 20µM, DT40 TDP1 CPT inconclusive
CCOc1ccccc1C(=O)Oc1c(Sc2ccccc2)c(C)nn1C(C)(C)C	none
CC(C)(C)C1CCc2[nH]c3ccccc3c(=O)c2C1 (stereo not given)	TDP1 cell noCPT 21µM, DT40 TDP1 CPT 23µM
COc1ccccc1-c1ccnc(-n2ncc(C(=O)NCCc3cccnc3)c2C)n1	none (no result: TDP1 block, ClpP mod)
O=C(Nc1ccc(Cl)cc1)N1CCN(c2ccccc2)CC1	TDP1 cell noCPT inconclusive, DT40 TDP1 CPT inconclusive
CCCN(CCC)C(=O)CSc1nc2n[nH]c(C)c2c(=N)n1-c1ccc(OC)cc1	TDP1 cell noCPT 10.3µM, DT40 TDP1 CPT 13µM
COc1cccc(N2CCN(S(=O)(=O)c3cc4c(cc3C)N(C)CCO4)CC2)c1	TDP1 cell noCPT 16.4µM, ClpP mod inconclusive, DT40 TDP1 CPT inconclusive (no result: TDP1 block)
CN(Cc1ccc(Br)cc1)C(=O)CCN1C(=O)c2cccc([N+](=O)[O-])c2C1=O	none
COc1ccc(Cl)cc1NC(=O)CN(C)C(=O)c1ccc(N2CCCCC2)c([N+](=O)[O-])c1	TDP1 cell noCPT 16.4µM, DT40 TDP1 CPT 9.2µM (no result: TDP1 block)
CC(C)CCC(O)(c1ccccc1)C(CN1CCOCC1)c1ccccc1 (stereo not given)	TDP1 cell noCPT 16µM, DT40 TDP1 CPT 18µM (no result: TDP1 block)
CCCCC[C@@H]1C=C(C(=O)O)[C@H](c2cccc(C)c2)N1S(=O)(=O)c1ccc(C)cc1	none
Cc1nc(C(C)Nc2ncnc3ccc(-c4ccc5c(c4)OCO5)cc23)cs1 (stereo not given)	none (no result: TDP1 cell noCPT, ClpP mod, DT40 TDP1 CPT)
COc1ccc(/C=C2\N=C(C)OC2=O)cc1[N+](=O)[O-]	TDP1 cell noCPT inconclusive, DT40 TDP1 CPT inconclusive (no result: ClpP mod)
Cc1cccc(N2CCN(S(=O)(=O)c3ccc4c(c3)C(C(C)C)C(=O)N4)CC2)c1C (stereo not given)	TDP1 cell noCPT 12µM, DT40 TDP1 CPT 5.2µM
Cc1ccc(S(=O)(=O)Nc2ccc3nc(C)oc3c2)cc1	TDP1 cell noCPT 10µM, ClpP mod inconclusive, DT40 TDP1 CPT 18µM (no result: TDP1 block)
COc1cc(C(=O)OCC(=O)N2CCN(S(=O)(=O)c3ccc(C)cc3C)CC2)c([N+](=O)[O-])cc1OC	TDP1 cell noCPT 20.6µM, DT40 TDP1 CPT inconclusive (no result: TDP1 block)
CC(C)C[C@H](NC(=O)c1nc[nH]c1C(=O)NCC(=O)OC(C)(C)C)C(=O)OC(C)(C)C	TDP1 cell noCPT inconclusive, DT40 TDP1 CPT inconclusive
CCOC(=O)CSc1nc2sc3c(c2c(=O)n1C1CCCCC1)CCN(C)C3	TDP1 cell noCPT 29µM, ClpP mod 28µM, DT40 TDP1 CPT inconclusive
OCc1ccc(O)c2ncccc12	TDP1 cell noCPT 5.2µM, DT40 TDP1 CPT 5.2µM
NC(=O)COC(=O)c1ccc2noc(-c3ccccc3)c2c1	none (no result: TDP1 block)
CCOC(=O)Nc1ccc2c(c1)N(C(=O)OCCN(C)C)c1ccccc1CC2	TDP1 cell noCPT inconclusive, DT40 TDP1 CPT 18µM
CC(C)CCn1c(COc2ccccc2)nn(CCC#N)c1=S	DT40 TDP1 CPT inconclusive (no result: TDP1 block)
CC(C)C1C(=O)N(Cc2cn(CC3CCCCC3)nn2)CCS(=O)(=O)N1Cc1ccc(-c2ccccc2)cc1 (stereo not given)	TDP1 cell noCPT 4.1µM, DT40 TDP1 CPT 13µM (no result: TDP1 block)
Cc1ccc(C)c(OCC(=O)Nc2nonc2NC(=O)COc2cc(C)ccc2C)c1	TDP1 cell noCPT inconclusive, DT40 TDP1 CPT inconclusive
O=C(Cc1ccccc1)N/N=C/c1cccs1	none
Cc1cc(Cn2nc(C(=O)NCc3cccc(C(F)(F)F)c3)cc2-c2ccccc2)on1	TDP1 cell noCPT inconclusive, DT40 TDP1 CPT inconclusive
COc1ccccc1NC(=S)NC(NC(C)=O)C(Cl)(Cl)Cl (stereo not given)	none (no result: TDP1 block)
C=CCNC(=O)CN1CCN(Cc2ccc3c(c2)OCO3)CC1	none (no result: TDP1 block)
